# Measured values as given in PMC5540273 (PLoS ONE, 2017).
# Tested on: T1, p38-alpha
# T1 construct: gene MAPK14
# Settings: concentration: 1 μM,replicates: in singlicate; n = 1
# 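Also: KINOMEscan kinase panel screen.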
row,Structure (SMILES),%Inh
1,CCn1c(-c2nonc2N)nc2c(C#CC(C)(C)O)nc(OCCN)cc21.Cl.Cl [GSK902056],0%
2,CCN(CC)CCOc1ccc(Nc2ncc3cc(-c4c(Cl)cccc4Cl)c(=O)n(C)c3n2)cc1 [SB-601273],100%
3,CC(C)Nc1cc(-c2ccc3c(N)n[nH]c3c2)nc(N)n1 [GSK2221681],0%
4,C=CC(=O)Nc1cc2c(Nc3ccc(F)c(Cl)c3)ncnc2cc1OCCCN1CCOCC1 [GW781483],19%
5,C[C@@H](Oc1cc(-c2cnn(C3CCNCC3)c2)cnc1N)c1c(Cl)ccc(F)c1Cl,2%
6,CN(C)CCOc1ccc(-c2cc(-c3c[nH]nc3-c3ccccn3)ccn2)cc1 [GW835314],16%
7,Cc1cc(C(=O)Nc2ccc(Oc3ccc4nc(NC(=O)C5CC5)cn4n3)cc2)nn1-c1ccccc1,11%
8,Cl.Cl.Nc1nc(-c2ccc3c(N)n[nH]c3c2)cc(N2CCCC(NC(=O)c3ccccc3)C2)n1 (centres unmarked) [GSK2286775],0%
9,COc1ccc(C[C@@H](CN)NC(=O)c2cc(Br)c(-c3ccnc4[nH]ccc34)s2)cc1.Cl.Cl [GSK1389063],0%
10,Cc1cc2cn[nH]c2cc1-c1cccc2c(N)c(C(N)=O)nnc12,0%
11,Cl.Cl.NC[C@H](CC1CCCCC1)NC(=O)c1cc(Br)c(-c2ccnc3[nH]ccc23)s1 [GSK1581427],0%
12,Cl.Cl.NC[C@H](Cc1ccc(C(F)(F)F)cc1)NC(=O)c1cc(Br)c(-c2ccnc3[nH]ccc23)s1 [GSK1487252],0%
13,C[C@@H]1CCN(C(=O)CC#N)C[C@@H]1N(C)c1ncnc2[nH]ccc12,1%
14,CN(C)CC(O)COc1ccc(Nc2nccc(-c3cnn4nc(N5CCOCC5)ccc34)n2)cc1 (centres unmarked) [GW767488],6%
15,CC(C)N1C(=O)Cc2cc(Nc3ncc(C(F)(F)F)c(NCc4cccc(S(C)(=O)=O)c4)n3)ccc21,96.4%
16,CNC(=O)c1ccccc1Sc1ccc2c(/C=C/c3ccccn3)n[nH]c2c1,5%
17,NC(=O)c1cc(-c2ccccc2)cc2c(C3CCNCC3)c[nH]c12 [GSK301362],0%
18,C[C@H]1Oc2cc(cnc2N)-c2c(nn(C)c2C#N)CN(C)C(=O)c2ccc(F)cc21,9%
19,Cc1ccc2c(-c3ccncc3)c(-c3ccc(F)cc3)nn2c1.Cl [GW461484],99.9%
20,CCN(CC)CCCCNc1ncc2cc(-c3c(Cl)cccc3Cl)c(NC(=O)NC(C)(C)C)nc2n1,98.2%
21,O=C(NCCCN1CCOC1=O)c1cnc(NCc2cc(Cl)ccc2Cl)nc1NC1CCCC1,9%
22,Nc1nc(Nc2ccccc2)cc(-c2ccc3c(N)n[nH]c3c2)n1 [GSK2225749],0%
23,O=C(NCCNc1ccnc(NCc2ccc(F)cc2)n1)c1cc2ccccc2s1 [GSK1379944],77%

# Tested on: T2, p38-beta
# T2 construct: gene MAPK11
# Settings: concentration: 1 μM,replicates: in singlicate; n = 1
row,Structure (SMILES),%Inh
1,Cc1n[nH]c2ccc(-c3cc(OC[C@@H](N)Cc4ccccc4)cnc3-c3ccoc3)cc12.O=C(O)C(F)(F)F.O=C(O)C(F)(F)F [GSK507358],0%
2,Cl.Oc1cc(-c2nc(-c3ccccc3)[nH]c2-c2ccncc2)ccc1Cl [SB-386023],26%
3,CCn1c(-c2nonc2N)nc2c(C#CC(C)(C)O)nc(OCCN)cc21.Cl.Cl [GSK902056],0%
4,CCN(CC)CCOc1ccc(Nc2ncc3cc(-c4c(Cl)cccc4Cl)c(=O)n(C)c3n2)cc1 [SB-601273],98.1%
5,CC(C)Nc1cc(-c2ccc3c(N)n[nH]c3c2)nc(N)n1 [GSK2221681],0%
6,C=CC(=O)Nc1cc2c(Nc3ccc(F)c(Cl)c3)ncnc2cc1OCCCN1CCOCC1 [GW781483],0%
7,C[C@@H](Oc1cc(-c2cnn(C3CCNCC3)c2)cnc1N)c1c(Cl)ccc(F)c1Cl,25%
8,CN(C)CCOc1ccc(-c2cc(-c3c[nH]nc3-c3ccccn3)ccn2)cc1 [GW835314],4%
9,Cc1cc(C(=O)Nc2ccc(Oc3ccc4nc(NC(=O)C5CC5)cn4n3)cc2)nn1-c1ccccc1,27%
10,Cl.Cl.Nc1nc(-c2ccc3c(N)n[nH]c3c2)cc(N2CCCC(NC(=O)c3ccccc3)C2)n1 (centres unmarked) [GSK2286775],0%
11,COc1ccc(C[C@@H](CN)NC(=O)c2cc(Br)c(-c3ccnc4[nH]ccc34)s2)cc1.Cl.Cl [GSK1389063],0%
12,Cc1cc2cn[nH]c2cc1-c1cccc2c(N)c(C(N)=O)nnc12,2%
13,Cl.Cl.NC[C@H](CC1CCCCC1)NC(=O)c1cc(Br)c(-c2ccnc3[nH]ccc23)s1 [GSK1581427],0%
14,Cl.Cl.NC[C@H](Cc1ccc(C(F)(F)F)cc1)NC(=O)c1cc(Br)c(-c2ccnc3[nH]ccc23)s1 [GSK1487252],0%
15,Cc1occc1-c1nc(N)c(OC[C@@H](N)Cc2c[nH]c3ccccc23)cc1-c1cc2c(C)n[nH]c2cn1 [GSK1660450],0%
16,C[C@@H]1CCN(C(=O)CC#N)C[C@@H]1N(C)c1ncnc2[nH]ccc12,13%
17,CN(C)CC(O)COc1ccc(Nc2nccc(-c3cnn4nc(N5CCOCC5)ccc34)n2)cc1 (centres unmarked) [GW767488],23%
18,CC(C)N1C(=O)Cc2cc(Nc3ncc(C(F)(F)F)c(NCc4cccc(S(C)(=O)=O)c4)n3)ccc21,2%
19,CNC(=O)c1ccccc1Sc1ccc2c(/C=C/c3ccccn3)n[nH]c2c1,15%
20,NC(=O)c1cc(-c2ccccc2)cc2c(C3CCNCC3)c[nH]c12 [GSK301362],0%
21,C[C@H]1Oc2cc(cnc2N)-c2c(nn(C)c2C#N)CN(C)C(=O)c2ccc(F)cc21,18%
22,Cc1ccc2c(-c3ccncc3)c(-c3ccc(F)cc3)nn2c1.Cl [GW461484],39%
23,CCN(CC)CCCCNc1ncc2cc(-c3c(Cl)cccc3Cl)c(NC(=O)NC(C)(C)C)nc2n1,81%
24,O=C(NCCCN1CCOC1=O)c1cnc(NCc2cc(Cl)ccc2Cl)nc1NC1CCCC1,0%
25,Nc1nc(Nc2ccccc2)cc(-c2ccc3c(N)n[nH]c3c2)n1 [GSK2225749],0%
26,Cc1ccc(-n2nc(C(C)(C)C)cc2NC(=O)Nc2ccc(OCCN3CCOCC3)c3ccccc23)cc1 [GW839464],56%
27,O=C(NCCNc1ccnc(NCc2ccc(F)cc2)n1)c1cc2ccccc2s1 [GSK1379944],0%
